This is a sample that favours compounds with a hit; in the whole collection about 5.1% have one here.
CRFBP-R2 agonist – agonists of human CRF-binding protein/CRF-R2 receptor complex; HEK293 CRF-R2/CRF-BP, calcium dye fluorescence (FLIPR); percent of saturating CRF peptide response; activation, % at 13.2 µM; 350,000 compounds, 0.46% hits; AID 588473;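 active = activation of at least 50%, plus an integration ratio under a set limit after plate pattern correction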;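 note: plate controls were neutral control wells without compound for no effect and CRF at EC100 for full effect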
MPTP inh – inhibitors of mitochondrial permeability transition pore | inhibition, % at 10 µM | isolated mouse mitochondria, Ca2+ swelling absorbance, 30 min | 360,000 compounds, 1.4% hits;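 active = inhibition of 50% or more, scaled per plate between neutral and stimulator controls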;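 note: 0% = DMSO wells given calcium and 100% = 1 mM EGTA wells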
CRFR2-BP antag – CRF-BP/CRF-R2 complex antagonism. HEK293 CRF-R2/CRF-BP, CRF-induced calcium fluorescence. AID 588475. inhibition, % at 11.8 µM. 350,000 compounds, 0.59% hits;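 active = inhibition of the ligand-induced calcium signal above about 50% at the single tested concentration, limit read from the data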
ANO1 activ – activators or potentiators of mouse TMEM16A chloride channel. Q8BHY3. HEK293 TMEM16A/YFP-H148Q/I152L, iodide quench fluorescence; active compounds read low. B-score at 10 µM. 340,000 compounds, 0.3% hits;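 active = fluorescence-ratio B-score plate-corrected deviation score at least 3 library SD below zero, with starting fluorescence score within 5 deviations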;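 note: channel opened by trigger with iodide after compound preincubation; score built on the fluorescence ratio of max minus min over baseline; more negative score means more quench and so TMEM16A activation or potentiation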
NR3A LBD binder – modulates the human NR3A ligand-binding domain; NR3A LBD differential scanning fluorimetry, Tm shift; 0% = protein alone, 100% = glycine-bound protein; Tm shift relative to glycine control, % at 25 µM; 340,000 compounds, 2.5% hits; AID 1259313;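 active = melting temperature shift of at least 10% of the positive control shift, at one fixed dose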
ANO1 block – mouse TMEM16A channel inhibition, primary screen | normalized B-score (activity score, 25-100; higher = stronger inhibition) at 10 µM | 310,000 compounds, 1.2% hits | HEK293 TMEM16A/YFP iodide influx fluorescence, ionomycin | Q8BHY3;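 active = ratio plate-corrected score three or more library SD toward inhibition, starting fluorescence score within five deviations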;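 note: score derived from kinetic fluorescence span divided by baseline fluorescence per well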
* marks the source's active call; other numbers are inactive results; i = inactive; nt = no result shown.

SMILES	CRFBP-R2 agonist	MPTP inh	CRFR2-BP antag	ANO1 activ	NR3A LBD binder	ANO1 block
N#C/C(=C/c1ccc(-c2ccccc2)o1)c1nc(-c2cccs2)cs1	159*	2	-198	i	7	i
Cc1ccc2oc(C(=O)Nc3cc(C)on3)c(C)c2c1	-2	1	-11	i	-5	nt
O=C(CCC(=O)N1CCOc2ccccc21)NC1CCCCCC1	0	-1	74*	i	-1	i
CCCCNS(=O)(=O)c1ccc(NC(=O)C2CCCO2)cc1 (stereo unspecified)	-2	-1	5	i	12*	i
Cc1cccc(C)c1N1C(=O)c2ccccc2NC(=O)C1C(=O)Nc1ccc2c(c1)OCCO2 (stereo unspecified)	nt	0	nt	nt	nt	nt
O=S(=O)(Cc1ccccc1)N(O)c1ccccc1	0	1	-14	i	2	i
CC1=CC2=NC(=O)/C(=C\c3cc(C)n(-c4cccc(Cl)c4)c3C)C(=N)N2O1	-1	-14	-21	i	-3	i
COc1cc(NC(=S)NCc2ccco2)cc(OC)c1OC	-2	1	8	i	19*	i
C/C=C(\C)CN1CCC(Oc2cccc(C(=O)NCc3ccccn3)c2)CC1	2	1	-7	i	0	i
Cc1cc(SCC(=O)Nc2ccccc2)n2ncc(-c3ccccc3)c2n1	1	44	-6	i	32*	i
O=C(Nc1ccc(N=Nc2ccccc2)cc1)c1ccc(Cl)cc1Cl	1	24	-25	i	0	i
O=C1COc2ccc(C(=O)COC(=O)c3cc(S(=O)(=O)N4CCOCC4)ccc3F)cc2N1	10	2	-19	i	-1	i
CCn1cc(CN(C)S(=O)(=O)c2cccc([N+](=O)[O-])c2)cn1	-1	-1	21	i	0	i
O=C(COC(=O)c1ccc(Br)cc1)NCc1ccccc1	-3	0	21	i	-2	i
O=C(COC(=O)CNC(=O)c1ccc([N+](=O)[O-])o1)Nc1ncc(C(F)(F)F)cc1Cl	-2	-1	11	i	0	nt
Cc1onc(-c2c(F)cccc2Cl)c1C(=O)OCC(=O)c1c[nH]c2ccccc12	5	13	3	i	13*	i
Cc1ccc(S(=O)(=O)Nn2c(O)c(C=C3N=c4ccccc4=N3)sc2=S)cc1	6	5	20	i	7	i
CC(=O)Oc1ccccc1-c1nc(/C=C/c2ccccc2)no1	1	0	-1	i	1	i
COc1cc(CN2CCN(C(O)(c3ccccc3)c3ccccc3)CC2)cc(OC)c1OC	-1	0	13	i	-1	i
CN(C)S(=O)(=O)c1cccc(NC(=O)Cc2ccc(Cl)cc2)c1	-3	13	27	i	-7	i
Cc1nc2c(C)cccc2cc1C(=O)N/N=C/c1ccc(C(=O)O)cc1	0	-1	8	i	0	i
CCOc1ccc(-n2c(=S)sc3c(=O)n(-c4ccccc4)c(SCC(=O)O)nc32)cc1	-3	1	7	i	-1	i
Cc1c(C(=O)Nc2nc3ccccc3[nH]2)oc2ccc(Br)cc12	1	4	-25	-4.6*	-7	i
Cc1cccc(N2C(=O)C(O)=C(C(=O)c3cccs3)C2c2ccc(C(C)C)cc2)n1 (stereo unspecified)	62*	18	-1	i	-6	i
CCOC(=O)CC1C(=O)NCCN1c1nc2ccc(C)cn2c(=O)c1/C=C1\SC(=S)N(C(C)CC)C1=O (stereo unspecified)	nt	nt	nt	nt	nt	i
SMILES	CRFBP-R2 agonist	MPTP inh	CRFR2-BP antag	ANO1 activ	NR3A LBD binder	ANO1 block
CC1(C)[C@@H](O)CC[C@]2(C)C3C(O)C=C4[C@H]5C[C@@](C)(C(=O)O)CC[C@]5(C)CC[C@]4(C)[C@]3(C)CC[C@@H]12 (stereo partly specified)	nt	nt	nt	nt	nt	100*
Cc1ccc2nc(NC(=O)c3ccc(Br)o3)sc2c1	-1	2	-16	i	18*	i
Oc1c(Br)cc(Br)cc1CNc1nccs1	2	1	-9	i	-2	i
Cc1oc2ccc(O)cc2c1C(=O)c1ccc(Br)cc1	0	9	-2	i	-9	i
CC(NC(=O)c1ccc(Cl)c(Cl)c1)c1ccc(-c2ccccc2)cc1 (stereo unspecified)	2	15	5	i	16*	i
COc1ccc(N2C(=O)C3CCCCC3C2=O)cc1NC(=O)c1ccccc1 (stereo unspecified)	0	0	27	i	39*	i
C=C(C)COc1ccc(-c2[nH]ncc2-c2ccc(Br)cc2)c(O)c1	5	10	18	i	30*	i
COc1ccc(-c2c(C)nn3c(N4CCCCCC4)cc(C)nc23)cc1OC	-2	0	56*	i	-3	i
CC1CCCN(S(=O)(=O)c2ccc(NC(=O)Cn3nnc(-c4ccccc4F)n3)cc2)C1 (stereo unspecified)	1	45	8	i	12*	i
CN(C)c1ccc(-c2ccnc3c2CC(C)(C(=O)NCCc2ccccc2)O3)cc1 (stereo unspecified)	nt	1	nt	nt	nt	nt
COc1ccc(CN2CCNC(=O)C2CC(=O)NCCc2nc(C)c(C)s2)cc1C (stereo unspecified)	1	-1	4	i	0	i
CCc1cccc2c(C(=O)COC(=O)c3ccc(O)cc3)c[nH]c12	1	4	-23	i	15*	i
CC(C)C(NC(=O)c1ccccc1)C(=O)N1CCCCCC1 (stereo unspecified)	1	-1	-2	i	0	i
O=C(CSc1ccccc1)NCCCN1CCOCC1	8	8	11	-11*	1	i
Cc1ccc(C(=O)Nc2ccccc2Sc2ccccc2)cc1	1	-2	-3	i	0	i
Cc1ccccc1OCC(=O)NC(=S)Nc1cccc2cc(O)ccc12	2	3	-26	i	19*	i
Cc1ccc(S(=O)(=O)Nc2ccc(NC(=O)c3c(F)c(F)c(F)c(F)c3F)cc2)cc1	58*	2	-80	i	15*	i
COc1ccc2nc(N/C(N)=N/C(=S)Nc3ccccc3)nc(C)c2c1	-1	-2	-10	i	19*	i
Cc1ccccc1OCc1nc2ccccc2c(=O)n1/N=C/c1cn[nH]c1-c1ccc(Br)cc1	1	5	-12	i	26*	i
